We go through one sequence from publication PMC7862700, “An all-to-all approach to the identification of sequence-specific readers for epigenetic DNA modifications on cytosine”.

Common to all, as to assay: DAPPL (digital affinity profiling via proximity ligation, sequencing); 10 mM Tris-HCl pH 7.5, 50 mM NaCl, 1 mM DTT, 4% glycerol, room temperature, 30 min; GST-TFs on glutathione beads, 16-mer random dsDNA library, 0.1% formaldehyde crosslink after washing; high values mean tight binding
Conditions in all cases: protein: recombinant; tags: N-terminal GST; dsDNA, one strand shown

The target of assay [1] is T1, FLI1 (Homo sapiens, UniProt Q01543 1-452).
T1 sequence: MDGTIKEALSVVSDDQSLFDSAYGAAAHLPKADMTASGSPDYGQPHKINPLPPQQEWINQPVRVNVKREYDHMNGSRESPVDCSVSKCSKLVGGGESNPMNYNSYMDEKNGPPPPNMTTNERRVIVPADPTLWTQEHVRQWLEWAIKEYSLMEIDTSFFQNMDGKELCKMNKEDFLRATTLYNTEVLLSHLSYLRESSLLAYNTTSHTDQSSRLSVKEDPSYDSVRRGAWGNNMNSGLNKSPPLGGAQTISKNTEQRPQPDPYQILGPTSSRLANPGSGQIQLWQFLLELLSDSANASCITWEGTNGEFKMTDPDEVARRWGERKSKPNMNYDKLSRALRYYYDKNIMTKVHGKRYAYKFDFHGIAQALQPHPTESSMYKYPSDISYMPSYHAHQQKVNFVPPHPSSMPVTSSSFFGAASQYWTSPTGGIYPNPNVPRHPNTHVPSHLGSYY
An outline of the steps: (§1)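 Sequencing on an Illumina NextSeq500 followed washing, crosslinking with 0.1% formaldehyde, proximity ligation (BsaI/T4 ligase, 1 h, 37 °C) and PCR amplification of pools that had been incubated for 30 min at room temperature with 200 nmole of a random double-stranded 16-mer DNA library in Tris/NaCl/DTT/glycerol buffer. Each pool held DNA-barcoded human transcription factors, expressed in yeast as GST fusions and captured on glutathione beads, plus a tag-only sample. Binding signal is a hexamer's read frequency for a factor divided by its frequency in the tag-only sample.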

In assay [2] the target is T2, ELK1 (Homo sapiens, UniProt P19419 1-428).
T2 sequence: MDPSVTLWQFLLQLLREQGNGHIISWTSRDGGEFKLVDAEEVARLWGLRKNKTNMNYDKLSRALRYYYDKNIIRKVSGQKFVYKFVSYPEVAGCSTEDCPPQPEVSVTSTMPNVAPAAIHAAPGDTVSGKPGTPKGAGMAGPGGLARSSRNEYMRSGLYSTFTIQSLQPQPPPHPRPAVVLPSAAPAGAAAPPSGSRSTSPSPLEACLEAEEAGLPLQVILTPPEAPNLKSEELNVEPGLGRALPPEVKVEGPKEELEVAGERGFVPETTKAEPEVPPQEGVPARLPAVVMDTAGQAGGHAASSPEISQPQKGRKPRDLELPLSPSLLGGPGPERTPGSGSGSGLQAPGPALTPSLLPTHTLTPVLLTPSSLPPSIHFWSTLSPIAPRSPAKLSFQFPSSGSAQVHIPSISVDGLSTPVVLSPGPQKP
An outline of the steps: as §1

Assay [3] concerns the target T3, GABPA (Homo sapiens, UniProt Q06546 1-454).
T3 sequence: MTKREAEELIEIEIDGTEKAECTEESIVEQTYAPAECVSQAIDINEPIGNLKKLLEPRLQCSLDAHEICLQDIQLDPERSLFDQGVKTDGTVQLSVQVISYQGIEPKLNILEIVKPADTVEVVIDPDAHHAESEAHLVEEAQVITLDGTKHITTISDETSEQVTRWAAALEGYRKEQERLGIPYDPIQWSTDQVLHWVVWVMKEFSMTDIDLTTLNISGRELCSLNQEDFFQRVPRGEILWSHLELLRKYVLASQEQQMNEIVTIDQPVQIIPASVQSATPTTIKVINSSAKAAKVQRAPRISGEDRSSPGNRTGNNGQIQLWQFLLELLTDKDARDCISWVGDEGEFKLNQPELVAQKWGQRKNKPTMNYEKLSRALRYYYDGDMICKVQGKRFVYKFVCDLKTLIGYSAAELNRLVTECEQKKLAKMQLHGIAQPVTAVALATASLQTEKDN
A digest of the protocol: as §1

Assay [4] addresses T4, ERG (Homo sapiens, UniProt P11308 1-479).
T4 sequence: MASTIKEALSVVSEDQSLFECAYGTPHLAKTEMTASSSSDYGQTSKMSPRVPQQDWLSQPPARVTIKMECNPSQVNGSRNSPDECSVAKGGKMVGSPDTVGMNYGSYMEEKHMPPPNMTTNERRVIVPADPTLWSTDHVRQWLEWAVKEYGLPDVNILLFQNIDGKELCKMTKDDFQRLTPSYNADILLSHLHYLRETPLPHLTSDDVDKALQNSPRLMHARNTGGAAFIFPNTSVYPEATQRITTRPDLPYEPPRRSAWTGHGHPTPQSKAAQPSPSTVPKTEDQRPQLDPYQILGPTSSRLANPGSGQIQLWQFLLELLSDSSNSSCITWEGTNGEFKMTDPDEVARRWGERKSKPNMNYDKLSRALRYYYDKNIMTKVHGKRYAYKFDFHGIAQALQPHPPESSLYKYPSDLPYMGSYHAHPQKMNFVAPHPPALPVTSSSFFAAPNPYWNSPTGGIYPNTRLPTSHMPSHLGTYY
A digest of the protocol: as §1

Assay [5] concerns the target ELF1 (Homo sapiens, UniProt P32519 1-619). An outline of the steps: as §1
Assay [6] concerns the target T5, EHF (Homo sapiens, UniProt Q9NZC4 1-300).
T5 sequence: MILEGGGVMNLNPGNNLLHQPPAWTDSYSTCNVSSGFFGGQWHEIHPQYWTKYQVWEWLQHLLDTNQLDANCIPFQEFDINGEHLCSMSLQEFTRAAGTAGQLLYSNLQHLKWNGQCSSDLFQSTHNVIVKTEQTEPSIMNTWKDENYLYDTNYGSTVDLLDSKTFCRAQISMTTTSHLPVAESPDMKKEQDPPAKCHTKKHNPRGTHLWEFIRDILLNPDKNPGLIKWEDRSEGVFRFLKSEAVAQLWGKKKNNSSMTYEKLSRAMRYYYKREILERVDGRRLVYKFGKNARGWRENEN
A digest of the protocol:
as §1

In assay [7] the target is SPI1 (Homo sapiens, UniProt P17947 1-270). A digest of the protocol:
as §1

Assay [8] has as its target SPIB (Homo sapiens, UniProt Q01892 1-262). An outline of the steps:
as §1

Assay [9] concerns the target T6, ELK3 (Homo sapiens, UniProt P41970 1-407).
T6 sequence: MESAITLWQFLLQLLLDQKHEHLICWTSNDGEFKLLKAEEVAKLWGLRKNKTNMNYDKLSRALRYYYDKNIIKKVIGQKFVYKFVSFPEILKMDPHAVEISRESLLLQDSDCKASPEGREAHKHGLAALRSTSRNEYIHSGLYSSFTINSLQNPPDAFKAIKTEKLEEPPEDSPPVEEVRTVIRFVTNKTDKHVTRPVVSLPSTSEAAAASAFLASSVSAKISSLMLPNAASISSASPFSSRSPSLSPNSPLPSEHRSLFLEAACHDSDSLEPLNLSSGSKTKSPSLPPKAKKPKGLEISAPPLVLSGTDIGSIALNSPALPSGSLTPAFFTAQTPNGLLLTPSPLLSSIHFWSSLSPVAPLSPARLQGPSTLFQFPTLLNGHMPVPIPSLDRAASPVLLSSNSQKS
An outline of the steps:
as §1

The target of assay [10] is T7, FEV (Homo sapiens, UniProt Q99581 1-238).
T7 sequence: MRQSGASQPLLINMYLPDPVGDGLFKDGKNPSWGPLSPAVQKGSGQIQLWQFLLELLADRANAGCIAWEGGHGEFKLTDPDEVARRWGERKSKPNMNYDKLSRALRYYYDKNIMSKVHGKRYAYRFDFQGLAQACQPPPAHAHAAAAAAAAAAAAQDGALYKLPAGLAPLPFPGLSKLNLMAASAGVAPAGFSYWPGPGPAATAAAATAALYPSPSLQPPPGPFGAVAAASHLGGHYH
An outline of the steps:
as §1

For assay [11], the target named is ETV5 (Homo sapiens, UniProt P41161 1-510). An outline of the steps:
as §1

The target in assay [12] is T8, SPIC (Homo sapiens, UniProt Q8N5J4 1-248).
T8 sequence: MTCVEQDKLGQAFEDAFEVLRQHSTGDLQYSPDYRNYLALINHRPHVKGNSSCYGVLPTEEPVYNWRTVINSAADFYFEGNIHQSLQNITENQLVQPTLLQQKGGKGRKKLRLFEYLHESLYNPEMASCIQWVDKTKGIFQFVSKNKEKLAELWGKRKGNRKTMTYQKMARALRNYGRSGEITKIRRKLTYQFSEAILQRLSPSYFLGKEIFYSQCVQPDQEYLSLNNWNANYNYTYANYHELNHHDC
A digest of the protocol: as §1

Assay [13] addresses ELF4 (Homo sapiens, UniProt Q99607 1-663). A digest of the protocol:
as §1

For assay [14], the target named is T9, ELK4 (Homo sapiens, UniProt P28324-2 1-405).
T9 sequence: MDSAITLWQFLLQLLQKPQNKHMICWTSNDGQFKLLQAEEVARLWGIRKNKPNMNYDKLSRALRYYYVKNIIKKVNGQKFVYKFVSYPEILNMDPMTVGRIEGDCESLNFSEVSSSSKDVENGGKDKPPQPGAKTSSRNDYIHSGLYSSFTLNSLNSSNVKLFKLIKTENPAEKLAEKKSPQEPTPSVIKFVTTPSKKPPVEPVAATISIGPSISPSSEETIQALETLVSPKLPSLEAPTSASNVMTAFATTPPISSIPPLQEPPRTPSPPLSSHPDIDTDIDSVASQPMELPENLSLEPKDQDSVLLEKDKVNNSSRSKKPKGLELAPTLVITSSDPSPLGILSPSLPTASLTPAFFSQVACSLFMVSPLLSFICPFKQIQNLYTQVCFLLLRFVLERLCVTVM
An outline of the steps: as §1

Assay [15] concerns the target T10, ETV2 (Homo sapiens, UniProt O00321 1-342).
T10 sequence: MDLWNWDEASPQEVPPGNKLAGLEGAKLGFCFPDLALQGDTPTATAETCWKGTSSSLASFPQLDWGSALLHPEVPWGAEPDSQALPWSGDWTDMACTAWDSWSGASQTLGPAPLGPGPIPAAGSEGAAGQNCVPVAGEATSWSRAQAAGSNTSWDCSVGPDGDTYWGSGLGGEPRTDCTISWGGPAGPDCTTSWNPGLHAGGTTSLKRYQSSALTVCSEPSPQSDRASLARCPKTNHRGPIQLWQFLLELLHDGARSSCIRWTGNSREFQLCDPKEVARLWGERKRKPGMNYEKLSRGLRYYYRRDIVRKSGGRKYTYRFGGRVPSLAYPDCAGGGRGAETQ
An outline of the steps:
as §1

The target in assay [16] is T11, ELF3 (Homo sapiens, UniProt P78545 1-371).
T11 sequence: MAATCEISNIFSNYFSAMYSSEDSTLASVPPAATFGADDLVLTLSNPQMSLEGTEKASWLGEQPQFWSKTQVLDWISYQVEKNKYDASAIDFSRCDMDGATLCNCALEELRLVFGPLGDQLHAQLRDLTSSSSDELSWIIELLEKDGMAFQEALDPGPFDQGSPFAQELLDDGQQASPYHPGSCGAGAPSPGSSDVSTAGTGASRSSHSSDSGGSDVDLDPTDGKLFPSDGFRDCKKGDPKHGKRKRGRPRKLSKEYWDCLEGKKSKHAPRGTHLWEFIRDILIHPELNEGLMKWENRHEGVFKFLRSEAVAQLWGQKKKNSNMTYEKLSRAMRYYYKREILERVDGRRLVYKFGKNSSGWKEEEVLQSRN
An outline of the steps:
as §1

Chain of ELF4 (Q99607 whole entry): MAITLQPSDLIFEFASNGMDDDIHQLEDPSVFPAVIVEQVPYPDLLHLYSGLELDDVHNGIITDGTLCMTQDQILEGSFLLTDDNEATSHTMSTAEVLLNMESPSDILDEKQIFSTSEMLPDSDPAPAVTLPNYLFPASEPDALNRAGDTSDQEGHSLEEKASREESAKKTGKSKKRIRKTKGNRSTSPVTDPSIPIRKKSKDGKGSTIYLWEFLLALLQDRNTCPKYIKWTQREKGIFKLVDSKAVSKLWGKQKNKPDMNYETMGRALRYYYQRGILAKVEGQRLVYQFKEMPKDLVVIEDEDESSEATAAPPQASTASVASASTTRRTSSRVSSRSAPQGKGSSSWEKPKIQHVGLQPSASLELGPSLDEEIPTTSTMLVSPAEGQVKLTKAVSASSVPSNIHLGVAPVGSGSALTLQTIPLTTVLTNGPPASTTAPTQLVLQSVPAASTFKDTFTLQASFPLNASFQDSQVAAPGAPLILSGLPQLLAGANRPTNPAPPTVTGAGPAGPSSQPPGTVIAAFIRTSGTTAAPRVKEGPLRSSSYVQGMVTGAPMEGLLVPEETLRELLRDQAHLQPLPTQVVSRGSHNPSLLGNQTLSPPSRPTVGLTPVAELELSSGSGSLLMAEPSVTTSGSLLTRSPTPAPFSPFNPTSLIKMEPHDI
Chain of SPIB (Q01892 whole entry): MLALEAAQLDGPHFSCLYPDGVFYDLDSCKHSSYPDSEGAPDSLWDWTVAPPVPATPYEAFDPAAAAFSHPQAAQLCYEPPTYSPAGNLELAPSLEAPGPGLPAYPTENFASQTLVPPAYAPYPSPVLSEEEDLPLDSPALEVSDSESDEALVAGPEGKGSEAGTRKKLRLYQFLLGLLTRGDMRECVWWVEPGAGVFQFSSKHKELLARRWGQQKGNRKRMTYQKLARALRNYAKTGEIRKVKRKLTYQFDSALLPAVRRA
Chain of ELF1 (P32519 whole entry): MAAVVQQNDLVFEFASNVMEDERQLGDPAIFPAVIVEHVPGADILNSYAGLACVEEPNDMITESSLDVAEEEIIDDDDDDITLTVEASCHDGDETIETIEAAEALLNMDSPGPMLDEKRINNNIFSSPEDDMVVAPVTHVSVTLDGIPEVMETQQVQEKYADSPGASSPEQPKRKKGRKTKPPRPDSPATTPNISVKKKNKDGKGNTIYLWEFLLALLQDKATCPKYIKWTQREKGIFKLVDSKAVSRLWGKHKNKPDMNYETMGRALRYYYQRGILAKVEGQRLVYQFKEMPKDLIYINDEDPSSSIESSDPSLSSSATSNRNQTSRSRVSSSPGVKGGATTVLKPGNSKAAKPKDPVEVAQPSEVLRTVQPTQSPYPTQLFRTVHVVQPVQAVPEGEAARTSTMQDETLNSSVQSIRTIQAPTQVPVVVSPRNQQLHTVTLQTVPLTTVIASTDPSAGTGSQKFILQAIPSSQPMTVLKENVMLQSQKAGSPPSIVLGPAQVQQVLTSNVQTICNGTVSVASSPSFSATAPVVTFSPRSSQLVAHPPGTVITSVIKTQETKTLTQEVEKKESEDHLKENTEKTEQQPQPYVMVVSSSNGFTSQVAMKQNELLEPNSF
Chain of ETV5 (P41161 whole entry): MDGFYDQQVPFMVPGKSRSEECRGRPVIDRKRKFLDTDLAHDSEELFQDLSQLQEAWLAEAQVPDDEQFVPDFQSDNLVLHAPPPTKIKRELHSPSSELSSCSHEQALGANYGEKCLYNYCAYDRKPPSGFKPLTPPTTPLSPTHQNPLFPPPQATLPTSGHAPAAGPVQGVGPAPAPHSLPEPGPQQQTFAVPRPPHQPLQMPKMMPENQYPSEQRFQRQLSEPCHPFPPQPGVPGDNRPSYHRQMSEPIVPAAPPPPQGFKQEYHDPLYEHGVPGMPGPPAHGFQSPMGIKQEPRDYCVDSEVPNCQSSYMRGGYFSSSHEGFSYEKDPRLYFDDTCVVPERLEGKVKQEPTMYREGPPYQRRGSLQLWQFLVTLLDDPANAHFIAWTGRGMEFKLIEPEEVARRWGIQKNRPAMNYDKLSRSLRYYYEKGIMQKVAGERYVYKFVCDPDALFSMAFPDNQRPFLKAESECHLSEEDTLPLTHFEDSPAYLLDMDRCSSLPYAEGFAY

For ATGTAG, the binding signal in assay [1] was 1.05 fold enrichment (6-mer frequency, TF over GST control); in assay [2], 1.03 fold enrichment (6-mer frequency, TF over GST control); in assay [3] it was 1.04 fold enrichment (6-mer frequency, TF over GST control); in [4], 1.01 fold enrichment (6-mer frequency, TF over GST control); in assay [5] it was 1.09 fold enrichment (6-mer frequency, TF over GST control); in assay [6], 1.07 fold enrichment (6-mer frequency, TF over GST control). The binding signal was 1 fold enrichment (6-mer frequency, TF over GST control) in assay [7]; 1.01 fold enrichment (6-mer frequency, TF over GST control) in assay [8]; 1.05 fold enrichment (6-mer frequency, TF over GST control) in assay [9]; 1.02 fold enrichment (6-mer frequency, TF over GST control) in [10]; 1.08 fold enrichment (6-mer frequency, TF over GST control) in assay [11]; 1.09 fold enrichment (6-mer frequency, TF over GST control) in assay [12]. Also, the binding signal in assay [13] was 1.1 fold enrichment (6-mer frequency, TF over GST control); in [14], 1.15 fold enrichment (6-mer frequency, TF over GST control); in assay [15], 1.03 fold enrichment (6-mer frequency, TF over GST control); in [16], 1.06 fold enrichment (6-mer frequency, TF over GST control).
